Structures are written as SMILES. In all, about 69,000 compounds went through this assay and about 8,600 (12%) showed an effect of 50% or more. The entries come from a sample that favours strong results as a whole.

The test relates to Plasmodium berghei. Briefly: Screen against P. berghei liver stage (PbLuc), transformed with Luciferase, at 10uM. The test is classed as functional, HepG2. The note with it: tested at 10 uM.
`CCc1nc(C)c(C(=O)N2CCCC(c3noc(C)n3)C2)s1` (stereo unspecified): the INHIBITION is 45.4%. To `COCC(=O)N1CCC2(CC1)COCCN2Cc1ccc(F)cc1` belongs 26.4%; to `CC(=O)N1CCC(NC(=O)CN2CCCc3c(C)ccc(F)c32)CC1`, -7.13%; to `O=C(CN1C=Nc2ccccc2S1(=O)=O)NCc1ccccc1`, 7.27%. As for `CCCS(=O)(=O)N1C[C@@H]2CN(Cc3cccs3)CCO[C@@H]2C1`, the figure is -2.46%; as for `CC(C)N1[C@H](Cn2cncn2)C[C@@H]2CN(Cc3nccn3C)CC[C@@H]21`, 37.6%. On to `CC(NCc1ccc(C(N)=O)cc1)c1ccc(Cl)c(Cl)c1` (stereo unspecified), for which the INHIBITION is -29.2%. As for `Cn1cc(CN(C/C=C/c2ccccc2)C2CC2)cn1`, the figure is -59.5%. Consider `CN(C)C(=O)CO[C@H]1CN(Cc2nccs2)[C@@H]2COC[C@H]12`, for which the INHIBITION is 0.71%.

For the compound `COc1cccc2cc(CNC(=O)N3CCC(C(N)=O)CC3)oc12`, the INHIBITION was determined as -36.1%. On to `O=C(CCCc1cn[nH]c1)N1C[C@@H](CN2CCCCCC2)[C@@H](CO)C1`, for which the INHIBITION turned out to be 52.2%.

Regarding `Oc1nc(N2CCCC2)nc2c1CCN(Cc1ccsc1)CC2`, the INHIBITION came to 61.7%.

Regarding `NC(=O)NC(=O)CCn1ccc(-c2ccc(F)cc2)n1`, the INHIBITION was 16.2%. Turning to `CN1CC(c2ccccc2)CC12CCN(C(=O)c1ccncc1)CC2` (stereo unspecified), the INHIBITION was determined as 7.6%. As for `Cn1ccnc1CN1CCC(CCCc2ccccn2)(C(N)=O)CC1`, the figure is -20.6%. Regarding `Cn1cc(N2CC3(CCN(C(=O)c4cccn4C)CC3)OCC2=O)cn1`, the INHIBITION is listed as 73%. To `CCN1CCN(C(=O)Cn2ncc3c2c(C)nn3C(C)C)CC1` belongs 15.9%; to `CCOCCCn1c(NC(=O)c2cnc(C)s2)nc2ccccc21`, 57%; to `O=C(Cc1cc(-c2ccc3c(c2)OCO3)on1)NC1CCCC1`, 14.6%. As for `O=C(c1cc(F)cc(F)c1)N1CCC(O)(C(F)(F)F)CC1`, the figure is 25.4%. As to `NCC1Cc2cc(-c3nccc(N4CCC(O)CC4)n3)cc(Cl)c2O1` (stereo unspecified), the INHIBITION came out at 43.9%. `Cc1ccc(C(=O)NC2CCN(C(=O)NCc3ccccn3)CC2)o1`: the INHIBITION is reported as -4.16%. As for `CCC[C@@H]1CN(Cc2ccccc2SC)C[C@H]1NC(C)=O`, the figure is -7.53%; as for `Cc1c(Cl)cccc1OCC(=O)NC1(C#N)CCSC1` (stereo unspecified), 87.2%.

For the compound `Cc1n[nH]c(C)c1C1COCCN1C(=O)c1cccc(F)c1F` (stereo unspecified), the INHIBITION was determined as -0.25%. To `O=C(CCn1cc(Cl)cn1)N1CCC2(CC1)OCCCC2O` (stereo unspecified) belongs 2.79%; to `C1CCN(CCOC2CCNC2)CC1` (stereo unspecified), 5.42%.

Regarding `O=C(NCCc1c[nH]cn1)c1ccccc1C1CCNC1` (stereo unspecified), the INHIBITION worked out at 24.4%. To `COc1cc(CNCc2c(C)nn(C)c2N(C)C)ccc1C` belongs 30.8%; to `CCCc1nn(Cc2csc(CC)n2)c(=O)o1`, 61%. `Nc1cc(-c2c[nH]nc2C2CCN(C(=O)C3CCCC3)C2)ccn1` (stereo unspecified): the INHIBITION was determined as 31.75%. Turning to `O=C(c1n[nH]c2c1CCC2)N1CCCC1c1nc(-c2ccccc2)no1` (stereo unspecified), the INHIBITION is -68.4%. Regarding `COCCO[C@H]1CCN(c2cc(OC)ncn2)[C@H]1Cc1cnn(C)c1`, the INHIBITION is 76.2%. Regarding `Cc1nn(C)cc1CN(C)C(=O)c1cccnc1`, the INHIBITION was found to be -13.6%.

On to `COc1cccc(C2CCCN2C(=O)NCCCn2cccn2)c1` (stereo unspecified), for which the INHIBITION came out at 45.7%.

Consider `CN1CCCC1CNC(=O)CCCOc1ccc(Br)cc1` (stereo unspecified), for which the INHIBITION was determined as -62.6%. As for `N#Cc1ccccc1OCCN1CCN(C(=O)C2CCCC2)CC1`, the figure is 65.6%; as for `Cc1cc(C(=O)NC2(c3ccc(Br)cc3)CC2)n(C)n1`, 47%; as for `Cc1ccc(C)c(C(O)CN(C)Cc2nnc3ccccn23)c1` (stereo unspecified), 23.3%. To `O=C(CN1C(=O)CCC1=O)NCc1cc(C2CC2)n(C2CCCC2)n1` belongs 13.9%; to `NC(=O)C1CCCN1C1CCN(C(=O)c2ccc3c(c2)OCO3)CC1` (stereo unspecified), 19.9%; to `O=C(NC1CC1)C1CCc2nnc(-c3cccnc3)n21` (stereo unspecified), 47.4%. With `C[C@@H]1CN(C2(C(=O)N3CCCCCC3)Cc3ccccc3C2)C[C@H](C)O1`, the INHIBITION is on record as -0.182%. As for `CS(=O)(=O)CCC(=O)Nc1cc(F)ccc1OCC1CCCO1` (stereo unspecified), the figure is -14%. As for `O=C(C1CCCC1)N1CCC(C(O)c2ccc(F)cc2)CC1` (stereo unspecified), the figure is 31.7%. As for `CCO[C@@H]1C[C@H]2CN(S(=O)(=O)c3cccs3)CCN2C1`, the figure is 57.1%; as for `CN1CCN(CCC(F)(F)C(F)F)CC12CCNC(=O)CC2` (stereo unspecified), 49.9%.

On to `Cc1cc(C)c2c(N3CCN(CCN4CCOCC4)CC3)ncnc2n1`, for which the INHIBITION is on record as 40.3%. To `Cc1ccc2cc(C(=O)N3CCC(Nc4cccnn4)CC3)[nH]c2c1` belongs 21.6%; to `COC1CCN(CCNc2ncc(Br)cc2C)CC1`, 41.5%; to `CN(Cc1nccn1C)S(=O)(=O)N1CCCC1c1ccco1` (stereo unspecified), 15.7%. To `CC(C)Oc1ncc(C(=O)N2CCC(NC(=O)C3CC3)CC2)cc1Cl` belongs -13.2%; to `CC(C)(C)c1nc(CN(Cc2cccs2)C2CCS(=O)(=O)C2)no1` (stereo unspecified), 34.7%.

On to `CCOCCCC(=O)N1CCCC1c1nc(-c2ccccc2F)c[nH]1` (stereo unspecified), for which the INHIBITION is listed as 29.5%. As for `Cc1ccc(CN2CC[C@H](c3nc4cccc(C(N)=O)c4[nH]3)C2)cc1`, the figure is 59.2%. On to `CC(C)NC(=O)[C@@H]1CC[C@@H]2[C@@H](CCN2Cc2ccc3ccccc3n2)O1`, for which the INHIBITION is recorded as 31.9%. To `CCSCCn1cc(-c2ncc[nH]2)nn1` belongs 59.1%. As for `Cc1ccc(O)c(C(=O)N2CCCC2CC(=O)c2cnn(C)c2)c1` (stereo unspecified), the figure is 50.2%; as for `CN(C)C(=O)CO[C@H]1CN(Cc2cccc(F)c2)[C@@H]2CCCO[C@H]12`, 43.1%. To `CC1CCCN(Cc2coc(-c3cccc(F)c3)n2)C1` (stereo unspecified) belongs 18.6%. Turning to `CSCCCN1C[C@H](NC(=O)c2cnn(C)c2)[C@@H](C2CC2)C1`, the INHIBITION was 12.6%. To `COc1nonc1NCn1nc(C)cc1C` belongs 39.7%; to `Cn1c(C2CC2)nc2c1CCN(CC(=O)Nc1nncs1)C2`, 17%. As for `Cc1ncc(CC(=O)N2CCC3(CCC(=O)N(C4CC4)C3)CC2)c(=O)[nH]1`, the figure is 50.8%; as for `CN1CCCCC(C2CCN(S(=O)(=O)c3cn(C)cn3)CC2)C1=O` (stereo unspecified), -23.4%. As for `N#Cc1cccc(NC(=O)CCn2nc(-c3cccs3)oc2=O)c1`, the figure is 38.8%; as for `CNc1nc2cn(CCc3ccc(Cl)cc3)c(=O)c-2c[nH]1`, -15.5%.

With `O=C(CCO)N1C[C@@H]2CC[C@H]1CN(C1Cc3ccccc3C1)C2`, the INHIBITION is -43.5%. Consider `O=C(CO)N1CCC(c2ccnc(Nc3cc(C(F)(F)F)ccn3)n2)C1` (stereo unspecified), for which the INHIBITION was 20.2%.

For the compound `Cc1cc(C)c2c(NC(C)c3nncn3C3CCCC3)ncnc2n1` (stereo unspecified), the INHIBITION is on record as 35.1%. To `O=C(Cn1cccn1)Nc1ccc(N2CCCCC2)cc1` belongs 50.2%; to `COc1ncccc1CN1Cc2nnn(C)c2C(COCC2CC2)C1` (stereo unspecified), 28.4%. To `COCC1CN(Cc2cc(C)on2)Cc2cn(CC3CCCC3)nc21` (stereo unspecified) belongs 15.3%. As for `Cc1ccc(-c2nc(CNC3CCc4ncnn4C3)co2)cc1` (stereo unspecified), the figure is 12.7%; as for `CC(=O)N[C@@H]1CN(C(=O)c2cc3ccccc3[nH]2)C[C@H]1c1ccc(C)o1`, 61.2%. As to `COc1ccc(CNC(=O)C2=NN(c3ccc(C)cc3)C(=O)CN2)cc1`, the INHIBITION was 79.5%.

Consider `CSCC(=O)N1CCCC(n2ccnc2C(C)C)C1` (stereo unspecified), for which the INHIBITION was found to be 45.4%. `Cc1noc(C)c1CNC(=O)N1CCC(CO)CC1`: the INHIBITION was 11.8%. As for `CC(C1CC1)N(C)C(=O)CCn1cccn1` (stereo unspecified), the figure is 49%.

For the compound `COC(=O)C(NC(=O)CC(C)C)c1cc(F)ccc1F` (stereo unspecified), the INHIBITION is on record as 15.6%.

As for `c1cnc(-c2nc(CN3CCCC(Cn4cncn4)C3)cs2)nc1` (stereo unspecified), the INHIBITION was 15.6%. To `CN1CCCC1c1ccnc(-c2ccccn2)n1` (stereo unspecified) belongs -5.8%; to `COCCN1CCO[C@@H]2CN(C(=O)NCc3ccccc3)CC[C@@H]2C1`, 7.24%. To `Cc1ccc(CNCc2nnc3n2CCCC3C(F)(F)F)o1` (stereo unspecified) belongs 4.92%; to `CCc1[nH]c2c(CNc3nc(C)cc(NC)n3)cc(C)cc2c1C`, 85.1%.

Take `Cc1cc(C)n(CC2CN(CCOc3cccc(C#N)c3)CCO2)n1` (stereo unspecified): the INHIBITION is listed as 20.6%. As for `CCC1c2ccsc2CCN1C(=O)NCCc1ccccn1` (stereo unspecified), the figure is 0%; as for `Cc1n[nH]c(C)c1CCCN(C)Cc1c[nH]nc1-c1ccc(F)cc1`, 40.2%. To `CCc1nnc(C(C)N2CCCN(C(=O)OCC(C)C)CC2)o1` (stereo unspecified) belongs 36.5%; to `Cc1nc(C(=O)N2C[C@@H]3CN(S(C)(=O)=O)CCO[C@@H]3C2)cs1`, 58.5%; to `O=C(Nc1ccccc1N1CCOC1=O)N1CCSCC1`, 52.2%. To `COc1ccc(-c2c[nH]c(C3CC(=O)N(CC(C)C)C3)n2)cc1` (stereo unspecified) belongs -15%; to `CN(Cc1ccco1)[C@@H]1CN(CC2CCOCC2)[C@@H]2CCCO[C@H]12`, 33.4%. Turning to `CC(C)CC(=O)N[C@H](C)c1c(-c2ccc(Cl)cc2)noc1C(=O)O`, the INHIBITION is recorded as 7.5%.

For the compound `Cn1ccnc1CN1CCN(CC(O)c2ccccc2)CC1` (stereo unspecified), the INHIBITION is 4.52%.

For `COC[C@H]1CC[C@@H]2[C@@H](CCN2Cc2ccco2)O1`, the INHIBITION is given as -6.39%. To `Cc1nc(C)n(C2CCCN(C(=O)c3sccc3C)C2)n1` (stereo unspecified) belongs -19.6%; to `CN(C)CCN(Cc1cccc(F)c1)C(=O)c1ccn(C)c(=O)c1`, 31.1%; to `CN(C)C(=O)COCc1cncc2c1CCN(C1CCOCC1)C2`, 4.68%. As to `CNc1cc(CNC(=O)c2ccncc2)nc(-c2ccncc2)n1`, the INHIBITION is reported as 4.08%. Regarding `O=c1c(-c2ccnc(NC3CCCCC3)n2)cnc2sc(Cl)cn12`, the INHIBITION stood at 29.3%.

For the compound `COc1cccc2c3c(c(=O)[nH]c12)CC(C)(C)O3`, the INHIBITION amounted to -6.18%. Consider `Cc1ccccc1C1(C(=O)NCCN2CCOCC2)CCOCC1`, for which the INHIBITION is on record as -33.5%. To `c1cncc(-c2ncnc3c2CCN(Cc2ccsc2)CC3)c1` belongs 3.58%; to `CC(C)c1nc(NS(=O)(=O)c2ccccc2Cl)no1`, 2.61%. To `CO[C@@H]1CN(c2ccccc2)S(=O)(=O)[C@@]12CCN(C(C)=O)C2` belongs 34.3%.

Source of the values: ChEMBL document CHEMBL4513216, “Probing the Open Global Health Chemical Diversity Library for Multistage-Active Starting Points for Next-Generation Antimalarials” (ACS Infect Dis, 2020).
